Shiga inhibitor = blocks Shiga toxin action in Vero cells | Vero cells, Shiga toxin protein synthesis inhibition reporter | inhibition, % at 38.7 µM | 290,000 tested, 9.2% active | AID 2315; in the data active means inhibition mostly above about 28%, no sharp cut-off; inactive means mostly below about 43%
NS1 function inh = inhibitors of influenza NS1 protein function; Potency, µM (top dose mostly 46.1 µM); 270,000 tested, 0.4% active; AID 2326; further: actives are rising curves; nearly all actives have a fitted effect of over 50% in size
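Growth recovery, yeast-based: influenza A NS1 expressed in S. cerevisiae causes slow growth, and suppressors are detected by OD600. The parent strain without NS1 is used as positive control.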
SARS PLP yeast = SARS-CoV PLP inhibition in yeast; S. cerevisiae expressing SARS-CoV PLpro, growth rescue; Potency, µM (titrated, usually from 32.9 µM), usual class: activators; 330,000 tested, 0.19% active; AID 485353; further: nearly all actives have a fitted effect of over 55% in size
TbPYK inhibitor = T. brucei pyruvate kinase inhibition. Q57TT1. TbPYK enzyme, Kinase-Glo Plus ATP luminescence, 45 min. Potency, µM (doses to about 76.8 µM), actives largely listed as inhibitors. 410,000 tested, 0.12% active. AID 624173; active means well fitted curve in the direction sought with a large enough effect; inconclusive means small, poorly fitted or top-dose-only effect, or another doubt; inactive means no such curve, though single readings can be large; an effect the other way counts as inactive or inconclusive; further: nearly all actives have a fitted effect of over 50% in size
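TbPYK + substrate in 50 mM TEA pH 7.2, 100 mM KCl, 10 mM MgCl2, 0.05% BSA, 0.01% Tween-20; cpd pinned; ADP 130 uM final; 45 min RT; Kinase-Glo Plus 10 min; luminescence endpoint.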
LmPK inhibitor = LmPK (Leishmania mexicana) enzyme inhibition; Q27686; purified LmPK, Kinase-Glo ATP luminescence, 1 h; Potency, µM (highest dose often 57.5 µM), usual class: inhibitors; 290,000 tested, 0.37% active; AID 1721; active means well fitted curve in the direction sought with a large enough effect; inconclusive means small, poorly fitted or top-dose-only effect, or another doubt; inactive means no such curve, though single readings can be large; an effect the other way counts as inactive or inconclusive
Target sequence (Q27686 whole entry, looked up): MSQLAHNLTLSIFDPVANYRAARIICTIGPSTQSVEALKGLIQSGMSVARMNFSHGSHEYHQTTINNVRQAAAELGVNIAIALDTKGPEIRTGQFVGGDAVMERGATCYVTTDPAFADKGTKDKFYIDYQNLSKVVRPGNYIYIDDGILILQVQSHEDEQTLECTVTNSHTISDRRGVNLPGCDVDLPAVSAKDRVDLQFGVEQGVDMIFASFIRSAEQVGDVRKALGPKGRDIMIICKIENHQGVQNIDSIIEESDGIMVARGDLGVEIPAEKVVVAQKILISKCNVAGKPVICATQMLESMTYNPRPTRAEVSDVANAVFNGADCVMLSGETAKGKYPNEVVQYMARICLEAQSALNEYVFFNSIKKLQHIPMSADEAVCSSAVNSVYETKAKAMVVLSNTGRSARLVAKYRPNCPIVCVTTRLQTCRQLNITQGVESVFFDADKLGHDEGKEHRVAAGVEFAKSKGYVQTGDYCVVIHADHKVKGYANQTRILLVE
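In 50 mM imidazole pH 7.2 with 7 mM MgCl2, LmPK (0.1 nM) turned over PEP (0.5 mM) and ADP (0.1 mM) for 1 h at room temperature. Luciferase read-out of ATP.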
Cycloheximide cs = counter-screen hit for Shiga toxin inhibitors, cycloheximide; cell reporter, cycloheximide protein synthesis inhibition counterscreen; max response, %; 300,000 tested, 12% active; in the data active means max response mostly above about 13%, no sharp cut-off; inactive means mostly below about 14%; further: read at 38.3 µM for the half of the compounds with a filed dose
A number is an active result; – = inactive; ? = inconclusive; · = not tested or not shown; + = active, no number; [ ] = dose if it differs, or a comment. The full list was thinned out, with hits kept by preference. Unless noted, the call rests on the fitted dose curve.

SMILES | Shiga inhibitor | NS1 function inh | SARS PLP yeast | TbPYK inhibitor | LmPK inhibitor | Cycloheximide cs
Cc1ccc(C(=O)O)cc1-n1c(C)ccc1-c1ccccc1 | · | · | · | – | · | ·
O=c1c2ccccc2sn1-c1ccc(S(=O)(=O)N2CCCCC2)cc1 | · | – | · | ? | · | ·
CCOC(=O)c1c(C)oc2nc(C)nc(NCC3CCN(Cc4cc(C)ccc4C)CC3)c12 | · | · | · | – | · | ·
CCOc1ccc(C(=O)CN2C(=O)NC3(CCCc4ccccc43)C2=O)cc1 (centres undefined) | · | · | · | – | · | ·
CSc1nnc(N2C(=O)C(O)=C(C(=O)c3ccco3)C2c2ccc(F)cc2)s1 (centres undefined) | – | – | – | – | – | 28.2
CCOc1ccccc1C(C(=O)NC1CCCC1)N(Cc1ccco1)C(=O)CNC(=O)c1ccco1 (centres undefined) | – | – | – | – | – | 12
Nc1ccc2nc(-c3cccc(-c4nc5ccc(N)cc5[nH]4)n3)[nH]c2c1 | – | – | – | – | – | –
CN(C)c1ccc(NC(=O)CN2CCN(c3ccc(F)cc3)CC2)cc1 | – | – | – | – | – | –
Cc1ccc(C(=O)NNC(=O)c2ccco2)cc1 | + | – | – | – | – | 39.2
CNC(=O)/C(=C\c1cccc(Oc2ccccc2)c1)NC(=O)c1ccccc1 | – | – | – | – | – | –
CCOc1ccccc1CN1CCc2nc(N3CCN(c4ccccc4F)CC3)ncc2C1 | · | · | · | – | · | ·
O=C(/C=C/c1cccs1)Nc1ccc(N2CCOCC2)c(S(=O)(=O)Nc2ccccc2Cl)c1 | 61 | – | – | – | – | 21
COc1ccccc1C(=O)Nc1cc2ccccc2oc1=O | 43 | ? | – | – | – | 19
COc1ccc(-c2cc(C(=O)Nc3ccccc3SC)no2)cc1OC | – | – | – | – | – | –
O=c1c2ccccc2nc(/C=C/c2ccc(O)c(O)c2)n1-c1ccccc1 | – | – | – | – | ? | –
O=C(Nc1ccccc1F)Nc1cccc2ccc(O)cc12 | 102 | – | – | – | – | 46
C/C(=N\NC(=O)c1csc(C)c1C)c1ccc(Cl)s1 | 72 | – | – | – | – | 33
Cc1ccccc1-c1noc(-c2cc(-c3ccc(F)cc3)n[nH]2)n1 | · | · | · | – | · | ·
COCCn1c(C)cc(C(=O)COC(=O)c2cncc(Br)c2)c1C | 54.0 | – | – | – | – | 36.1
COc1cccc2c1OCC(C(=O)Nc1nccs1)=C2 | 108 | – | – | – | – | 41
CCOC(=O)CNC(=O)N(C)[C@H]1C[C@H]2c3[nH]c4ccccc4c3CCN2C(=O)[C@H]1[C@H](C)O | · | · | · | – | · | ·
COC(=O)Cn1c(=NC(=O)c2cccc(OC)c2)sc2cc(OC)ccc21 | – | – | – | – | – | –
CC1(O)c2ccccc2C(=O)N1CCc1ccccc1F (centres undefined) | 66 | – | – | – | – | 43
Cc1ccc(NC(=O)CCCc2ccccc2)c([N+](=O)[O-])c1 | 35 | – | – | – | – | 32
COc1cccc(C(=O)Cn2c(NCCO)nc3ccccc32)c1 | – | –[9.22 µM] | – | – | – | –
SMILES | Shiga inhibitor | NS1 function inh | SARS PLP yeast | TbPYK inhibitor | LmPK inhibitor | Cycloheximide cs
CCOc1ccc(N(CC(=O)NC2CCCCC2C)S(=O)(=O)c2c(C)noc2C)cc1 (centres undefined) | – | – | – | – | – | 13.9
Cc1ccc(Sc2nnc(-c3ccccc3)cc2C#N)cc1 | – | – | – | – | – | –
CC1CCC(NC(=O)CNC(=O)c2cccs2)CC1 (centres undefined) | 116 | – | – | – | – | 45
Cc1cc(C(=O)CSc2n[nH]c(-c3ccccc3F)n2)c(C)n1Cc1cccs1 | – | – | – | – | – | 17.0
Cc1cccc(NC(=S)N/N=C/c2ccc3c(c2)OCO3)c1 | + | ? | ? | – | – | 49.2
Cc1ccc2nc3c(cc(C(=O)NCC4CCCO4)c(=N)n3C(C)C)c(=O)n2c1 (centres undefined) | · | · | · | – | · | ·
N/C(=N\OC(=O)c1cc([N+](=O)[O-])ccc1Cl)c1ccccn1 | 58 | – | – | – | – | 23
O=C1O[C@H]2[C@@H](OC(O)[C@@H]2O)[C@H]1O (some centres undefined) | · | · | · | – | · | ·
CC(C)c1ccc(S(=O)(=O)/N=C2/C=C(Sc3ncn[nH]3)C(=O)c3ccccc32)cc1 | 78 | – | – | 14µM | ? | 36
COc1ccccc1NC(=O)Nc1ccc(-n2ccc(C(F)(F)F)n2)cc1 | 123 | – | – | – | – | 42
O=C(Nc1cccn2ncnc12)c1cccc(C(F)(F)F)c1 | – | · | – | – | – | 23.9
CCOc1ccc(N2CC(C(=O)NCc3ccc4c(c3)OCO4)CC2=O)cc1 (centres undefined) | – | – | – | – | – | –
CCC(C)c1ccc(NC(=S)N2CCN(S(C)(=O)=O)CC2)cc1 (centres undefined) | – | – | – | – | – | –
O=C(c1ccco1)N1CCN(Cc2c(Cl)cccc2Cl)CC1 | – | – | – | – | – | 21
CCOc1ccc(NS(=O)(=O)c2ccc(-c3cc(C)no3)s2)cc1 | · | · | · | –[15.4 µM] | · | ·
CCOC(=O)C1CCCN(C(=O)CSCc2ccccc2)C1 (centres undefined) | 52 | – | – | – | – | 44
Cc1cc(C)n2c(SCCC(C)C)nnc2n1 | – | ? | – | – | – | 18.7
Cc1ccc(SCc2nc(N)nc(Nc3ccccc3C)n2)c(C)c1 | 47.3 | – | – | – | – | –
Cc1nc2ccccc2c(=O)n1/N=C/c1ccc(N(C)C)cc1 | – | – | – | – | – | 26.1
Cc1ccc(/C=N/n2cc(-c3ccccc3)[nH]c2=S)s1 | 108.4 | · | – | ? | ? | 38.7
COC(=O)c1sc2nc3c(cc2c1N)CCCC3 | 99 | – | – | – | – | 39
CC(C)C(NC(=O)c1ccc(F)cc1)C(=O)N1CCOCC1 (centres undefined) | · | · | – | – | · | ·
COc1cccc(/C=C2\N=C(c3cncc(Br)c3)OC2=O)c1 | – | – | ? | – | – | 25
Cc1cc(C)cc(NC(=O)COC(=O)c2n[nH]c3ccccc23)c1 | 64.8 | · | – | – | – | –
Nc1ccc(OCCc2ccccc2)cc1 | 29 | – | – | – | – | 31
SMILES | Shiga inhibitor | NS1 function inh | SARS PLP yeast | TbPYK inhibitor | LmPK inhibitor | Cycloheximide cs
C[C@@H]1OC(Nc2ccc(N=Nc3ccccc3)cc2)[C@H](O)[C@H](O)[C@H]1O (some centres undefined) | 52 | – | – | – | – | 35
O=[N+]([O-])c1cccc(/C=C2\CCC(/C=N/Nc3ccc4ccccc4n3)=C2N2CCOCC2)c1 | – | – | – | – | – | 17
COC(=O)C1=C(C)N(Cc2ccccc2)C(=NCC2CC2)N[C@H]1c1ccc(Br)cc1 | – | – | – | · | – | –
Cc1ccccc1Cn1ccc(NC(=O)c2nn(C)cc2[N+](=O)[O-])n1 | – | – | – | – | – | –
Cc1cc(C)cc(NC(=O)N2CCc3ccccc3C2)c1 | 75 | – | – | – | – | 36
Cc1ccc(NC(=O)C2C3C=CC(O3)C2C(=O)O)cc1C (centres undefined) | · | – | – | – | – | 52.0
COc1ccc(CNC(=S)NC2CCCCC2)cc1 | – | – | – | – | – | –
